In PubChem BioAssay (NCI):
About 79,000 compounds went through this panel and 15% of them were active in at least one assay; those are over-represented in the sample as a whole. Values without a mark were called inactive. Activity calls are given as the source filed them. No stated cut-off is given here; in the data, active means growth inhibition above about 70%; inactive means the rest.

Columns and labels:
[1] = NCI Yeast Anticancer Drug Screen. Data for the rad50 strain (AID 155);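 further: 0% = growth of vehicle-only cultures of the same strain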; conditions: S. cerevisiae rad50 strain growth inhibition, stronger effect = higher value
Outline: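 Genetically altered yeast (DNA repair pathway); compound treatment; growth inhibition vs vehicle ctrl.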

[2] = NCI Yeast Anticancer Drug Screen. Data for the mec2-1 strain (AID 157); conditions: S. cerevisiae mec2-1 strain, stronger effect = higher value
Outline: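 Yeast mec2-1 mutant treated with compound. Readout: growth inhibition vs vehicle controls.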

[3] = NCI Yeast Anticancer Drug Screen. Data for the sgs1 mgt1 strain (AID 161);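 further: 0% = growth of cultures given vehicle only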; conditions: S. cerevisiae sgs1 mgt1 strain, stronger effect = higher value
Outline: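 Genetically altered yeast, compound exposure, growth inhibition relative to vehicle.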

[4] = NCI Yeast Anticancer Drug Screen. Data for the cln2 rad14 strain (AID 165);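 further: 0% = growth equal to vehicle treated cultures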; conditions: S. cerevisiae cln2 rad14 strain, stronger effect = higher value
Outline: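 cln2 rad14 yeast strain; compound exposure; growth inhibition read vs vehicle controls.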

[5] = NCI Yeast Anticancer Drug Screen. Data for the bub3 strain (AID 167); conditions: S. cerevisiae bub3 mutant strain, stronger effect = higher value
Outline: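 Yeast carrying a defined mutation is treated with each compound, and growth is compared with that of vehicle-exposed cells to give inhibition.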

[6] = NCI Yeast Anticancer Drug Screen. Data for the mlh1 rad18 strain (AID 175); conditions: S. cerevisiae mlh1 rad18 strain growth inhibition, stronger effect = higher value
Outline: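 Yeast w/ defined DNA-repair lesions; compound exposure; growth vs vehicle controls → % inhibition.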

[7] = at 5.0 µM (retest, dose inferred, filed as 0.5)
[8] = at 50.0 µM (retest, dose inferred, filed as 5.0)

| Structure (SMILES) | growth inhibition [1, 7] | growth inhibition [1, 8] | growth inhibition ([1]; at 50.0 µM) | growth inhibition [2, 7] | growth inhibition [2, 8] | growth inhibition ([2]; at 50.0 µM) | growth inhibition [3, 7] | growth inhibition [3, 8] | growth inhibition ([3]; at 50.0 µM) | growth inhibition [4, 7] | growth inhibition [4, 8] | growth inhibition ([4]; at 50.0 µM) | growth inhibition [5, 7] | growth inhibition [5, 8] | growth inhibition ([5]; at 50.0 µM) | growth inhibition [6, 7] | growth inhibition [6, 8] | growth inhibition ([6]; at 50.0 µM) |
| --- | --- | --- | --- | --- | --- | --- | --- | --- | --- | --- | --- | --- | --- | --- | --- | --- | --- | --- |
| CCCCCCCCC(N)CCCCCCCC | 99% (active) | 98% (active) | 99% (active) | 100% (active) | 99% (active) | 99% (active) | 99% (active) | 99% (active) | 46% | 96% (active) | 99% (active) | 98.8% (active) | 99% (active) | 98% (active) | 99.2% (active) | 99% (active) | 98% (active) | 99.5% (active) |
| N#Cc1c(-c2ccc(Cl)cc2)c(-c2ccc(Cl)cc2)nn(CCOC(=O)CN)c1=O | 18% | 94% (active) | 40.5% | 10% | 96% (active) | 57% | -27% | 89% (active) | 45.6% | 6% | 82% (active) | 18.6% | -16% | 86% (active) | 35.1% | 22% | 97% (active) | 87% (active) |
| O=C1C=CC(=O)N1c1ccc(Cl)cc1Br | 49% | 42% | 93.3% (active) | 40% | 44% | 94.3% (active) | 100% (active) | 100% (active) | 94.2% (active) | 68% | 100% (active) | 92.4% (active) | 100% (active) | 99% (active) | 58.4% | 28% | 45% | 92.5% (active) |
| Clc1ccc([I+]c2cccs2)cc1 | 37% | 97% (active) | 98% (active) | 51% | 99% (active) | 98.7% (active) | 45% | 98% (active) | 8.95% | 33% | 97% (active) | 97.7% (active) | 66% | 97% (active) | 98% (active) | 72% (active) | 98% (active) | 99% (active) |
| CCC(=O)N(CCC(C)C)c1ccccc1 | 3% | 7% | 11.8% | -2% | 2% | -2.15% | 0% | 1% | -8.65% | 3% | 4% | 41.1% | 3% | -11% | -18.6% | 3% | 2% | -11.9% |
| O=c1oc(-c2cccc(C(Cl)Cl)c2)ns1 | 7% | 99% (active) | 98.2% (active) | 5% | 100% (active) | 99.1% (active) | 12% | 100% (active) | 99.2% (active) | 2% | 99% (active) | 69% | 3% | 99% (active) | 97.7% (active) | 13% | 99% (active) | 99.1% (active) |
| Nc1nc(-c2ccccn2)cc2c(Cl)cccc12 | 12% | 90% (active) | -2.3% | 23% | 96% (active) | -22.1% | 21% | 92% (active) | 11.7% | 13% | 75% (active) | 3.7% | -8% | 91% (active) | 17.6% | 34% | 96% (active) | 8.75% |
| N#CSc1ccc(O)cc1 | 0% | 95% (active) | 94.3% (active) | 1% | 97% (active) | 96.2% (active) | 4% | 97% (active) | 92.6% (active) | 3% | 97% (active) | 93.8% (active) | 0% | 96% (active) | 96.4% (active) | 1% | 95% (active) | 93.3% (active) |
| CN(CCC1CCCCC1)CCC1CCCCC1 | 21% | 89% (active) | 97.9% (active) | 9% | 72% (active) | 80.3% (active) | 35% | 97% (active) | 97.2% (active) | 14% | 73% (active) | 77.6% (active) | 30% | 97% (active) | 96.5% (active) | 11% | 89% (active) | 93.6% (active) |
| COc1ccc2ccc(=O)oc2c1CC=C(C)C | 88% (active) | 98% (active) | 46.5% | 13% | 99% (active) | 37.6% | 6% | 99% (active) | 72.5% (active) | 7% | 98% (active) | -9.6% | 14% | 98% (active) | 62% | 13% | 98% (active) | 31.5% |
| N=C(N)SC1c2ccccc2-c2ccc(N)cc21 (stereo not given) | 17% | 95% (active) | 98% (active) | 4% | 75% (active) | 98.4% (active) | -1% | 77% (active) | 98.5% (active) | -4% | 81% (active) | 96.8% (active) | 0% | 86% (active) | 97% (active) | 12% | 95% (active) | 97.8% (active) |
| CCSC(=S)NC(=O)c1ccccc1 | -6% | 27% | 60.2% | 1% | 20% | 21.4% | -2% | 30% | 76.5% (active) | -12% | 28% | 38.1% | -7% | 44% | 17.2% | -3% | 32% | 36.9% |
| CCCCCC(CN(C)C)C(=O)/C=C/c1ccc(Cl)cc1 (stereo not given) | 21% | 99% (active) | 99.2% (active) | -1% | 100% (active) | 99.3% (active) | 6% | 99% (active) | 99.3% (active) | -1% | 99% (active) | 99.2% (active) | 5% | 98% (active) | 99.3% (active) | 33% | 99% (active) | 99.2% (active) |
| CCO[Si](CC)(OCC)OCC | -3% | 2% | 27.1% | -6% | -3% | 4.4% | 4% | 3% | -12.2% | 0% | 3% | 81.1% (active) | -3% | 6% | -6% | -2% | 3% | 31.8% |
| CC(=O)Nc1n[n+]([O-])c2cc(C)ccc2[n+]1[O-] | 96% (active) | 99% (active) | 99.2% (active) | 96% (active) | 99% (active) | 99.7% (active) | 93% (active) | 99% (active) | 99.4% (active) | 92% (active) | 99% (active) | 99% (active) | 95% (active) | 99% (active) | 99% (active) | 97% (active) | 99% (active) | 99.4% (active) |
| Cc1ccc(C)c([N+](=O)[O-])c1 | -2% | 11% | 51.1% | 1% | -2% | 17.6% | -1% | -2% | 13.8% | 1% | 1% | -7.1% | -1% | 1% | 6.25% | 0% | 12% | 28.2% |
| COC1OC2COC(c3ccccc3)OC2C(NC(=S)SCc2ccccc2)C1O (stereo not given) | -3% | 98% (active) | 99.4% (active) | 0% | 98% (active) | 99.3% (active) | -1% | 98% (active) | 99.5% (active) | 3% | 98% (active) | 99.5% (active) | 0% | 99% (active) | 99.2% (active) | 7% | 98% (active) | 99% (active) |
| CCCCCCCCCCCC(=O)OCCCCC | -5% | 0% | 74.8% (active) | -1% | 1% | 87.3% (active) | -3% | 3% | 65.8% | -1% | -4% | -2.5% | -2% | -4% | 80.6% (active) | -8% | 0% | 87.7% (active) |
| CSc1cc(-c2cc3ccccc3o2)oc(=O)c1C#N | 6% | -8% | -1.6% | -1% | -10% | -6.6% | 3% | -11% | -24.4% | -9% | -6% | -4.5% | -5% | -8% | 40.1% | -4% | -11% | -23.9% |
| COC(=O)c1c2oc3c(C(=O)OC)cccc3nc-2cc(N)c1=O | 0% | 19% | 30.2% | 22% | 56% | 25.7% | 6% | 22% | 8.8% | -5% | -2% | -46.5% | 49% | 59% | 66.5% | 3% | 44% | 22.5% |
